This is an account of results in PubChem BioAssay (EPA / NIEHS).

For experiment [1], the system named is guinea pig Dopamine Transporter (DAT), gene 100714898. Nature of the experiment: NVS_TR_gDAT: NovaScreen (NVS) Transporter Assay for guinea pig Dopamine Transporter (DAT) (AID 2283369).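 Further: active compounds lower bound radioligand signal relative to DMSO.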 The essentials:
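Cell-free striatal membrane prep (guinea pig), 2 h exposure, filtration + scintillation readout of radioligand binding. Single-point 25 uM duplicate; actives rerun singleton, top conc 50 uM.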

The test system of experiment [2] is rat Norepinephrine Transporter (NET), gene 83511. Nature of the experiment: NVS_TR_rNET: NovaScreen (NVS) Transporter Assay for rat Norepinephrine Transporter (NET) (AID 2283373). The essentials: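 Rat forebrain membranes; radioligand binding measured by filter-based scintillation counting 1 hour after dosing. Loss of specific binding versus DMSO baseline scored; primary screen in duplicate at 25 uM, actives followed up in concentration series.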

For experiment [3], the target named is Peroxisome proliferator-activated receptor gamma (Homo sapiens) (UniProt P37231). Nature of the experiment: NVS_NR_hPPARg: NovaScreen (NVS) Nuclear Receptor Binding Assay for human Peroxisome Proliferator-activated Receptor gamma (PPARg) (AID 2283370). The method in brief:
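FP read-out, 2 h post-dose, cell-free extracted receptor protein. Signal loss vs DMSO negative control = binding activity. Single-conc duplicate HTS at 25 uM; concentration-response follow-up for actives.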

For experiment [4], the target named is Norway rat Vesicular Monoamine Transporter (VMAT2), neurotransmitter transporter, Slc18a2 (gene 25549) (UniProt Q01827). Nature of the experiment: NVS_TR_rVMAT2: NovaScreen (NVS) Transporter Assay for Norway rat Vesicular Monoamine Transporter (VMAT2), neurotransmitter transporter (AID 2283376).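 Further: actives lower the bound radioligand signal below the DMSO level.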 The essentials: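 Rat forebrain tissue preparation used in a cell-free radioligand binding format; displacement read by filter-based scintillation counting 1 hour after dosing. Primary screen in duplicate at 25 uM, actives then run in concentration series; loss of signal versus DMSO baseline.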

Experiment [5] has as its target Agonist Androgen Response Element (ARE), AR (gene 367) (UniProt P10275). Nature of the experiment: OT_AR_ARELUC_AG_1440: Odyssey Thera (OT) 24-hour CHO-K1 Luciferase Assay for Agonist Androgen Response Element (ARE) (AID 2283379). The essentials:
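Seed CHO-K1 cells; dose compounds for 24 h; add D-luciferin plus ATP in PBS; read luminescence. Signal increase relative to vehicle defines agonist activity, with at least 3 replicate wells per sample.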

The target in experiment [6] is human Dopamine Transporter (DAT), SLC6A3 (gene 6531) (UniProt Q01959). The experiment in a line: NVS_TR_hDAT: NovaScreen (NVS) Transporter Assay for human Dopamine Transporter (DAT) (AID 2283374).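 Further: activity means loss of bound radioligand signal relative to DMSO.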 The method in brief: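 Cell-free radioligand binding to extracted human DAT protein, read 1 h after dosing by filter-based scintillation counting. Loss of specific binding scored against DMSO baseline; primary screen in duplicate at 25 uM, actives then run in concentration series.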

For experiment [7], the target named is mouse Estrogen Receptor alpha (Era), Esr1 (gene 13982) (UniProt P19785). Nature of the experiment: NVS_NR_mERa: NovaScreen (NVS) Nuclear Receptor Binding Assay for mouse Estrogen Receptor alpha (Era) (AID 2283378).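 Further: hit means loss of bound radioligand signal relative to DMSO.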 The essentials: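 Filter scintillation counts of bound radioligand, measured 18 h post-dose, gave the readout; decreased signal relative to DMSO controls indicated displacement from mouse Era. Primary screen ran in duplicate at 25 uM; active chemicals were retested across concentrations.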

In experiment [8] the target is human Serotonin Transporter (SERT), SLC6A4 (gene 6532) (UniProt P31645). Nature of the experiment: NVS_TR_hSERT: NovaScreen (NVS) Transporter Assay for human Serotonin Transporter (SERT) (AID 2283372). The essentials: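 Radioligand binding to native SERT in human platelet membranes, read by filter-based scintillation counting 1 h after dosing. Primary screen in duplicate at 25 uM; actives followed up in concentration series; loss of signal versus DMSO baseline.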

Experiment [9] has as its target human Adenosine Transporter (Adot), SLC29A1 (gene 2030) (UniProt Q99808). The experiment in a line: NVS_TR_hAdoT: NovaScreen (NVS) Transporter Assay for human Adenosine Transporter (Adot) (AID 2283368). The essentials:
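U937-derived membranes, cell-free radioligand binding, filter scintillation 1 h after dosing. 25 uM duplicate screen; hits (e.g. 30% inhibition) run in concentration-response up to 50 uM; loss of signal versus DMSO.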

Experiment [10] concerns the target rat Serotonin Transporter (SERT), Slc6a4 (gene 25553) (UniProt P31652). The experiment in a line: NVS_TR_rSERT: NovaScreen (NVS) Transporter Assay for rat Serotonin Transporter (SERT) (AID 2283375). The essentials:
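Radioligand displacement, filter scintillation readout; rat forebrain membrane prep, 1 h post-dose. Single-conc 25 uM duplicate screen, then concentration-response on actives. Loss of signal vs DMSO baseline.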

Several values for one entry are separate records, joined by “and”; a condition that tells them apart may be missing. Equal values may be shown once. Records with an inconclusive call do not appear. Some structures have more than one record in an assay (separate samples or runs), and their calls can disagree. Activity calls are given as the source filed them. How the source made its calls: active means hit-call score of the fitted dose curve at least 0.9, where 1 is the maximum; inconclusive means response in the unintended direction; inactive means score below 0.9.

Agonist Androgen Response Element (ARE), AR (gene 367), sequence (P10275 whole entry, looked up): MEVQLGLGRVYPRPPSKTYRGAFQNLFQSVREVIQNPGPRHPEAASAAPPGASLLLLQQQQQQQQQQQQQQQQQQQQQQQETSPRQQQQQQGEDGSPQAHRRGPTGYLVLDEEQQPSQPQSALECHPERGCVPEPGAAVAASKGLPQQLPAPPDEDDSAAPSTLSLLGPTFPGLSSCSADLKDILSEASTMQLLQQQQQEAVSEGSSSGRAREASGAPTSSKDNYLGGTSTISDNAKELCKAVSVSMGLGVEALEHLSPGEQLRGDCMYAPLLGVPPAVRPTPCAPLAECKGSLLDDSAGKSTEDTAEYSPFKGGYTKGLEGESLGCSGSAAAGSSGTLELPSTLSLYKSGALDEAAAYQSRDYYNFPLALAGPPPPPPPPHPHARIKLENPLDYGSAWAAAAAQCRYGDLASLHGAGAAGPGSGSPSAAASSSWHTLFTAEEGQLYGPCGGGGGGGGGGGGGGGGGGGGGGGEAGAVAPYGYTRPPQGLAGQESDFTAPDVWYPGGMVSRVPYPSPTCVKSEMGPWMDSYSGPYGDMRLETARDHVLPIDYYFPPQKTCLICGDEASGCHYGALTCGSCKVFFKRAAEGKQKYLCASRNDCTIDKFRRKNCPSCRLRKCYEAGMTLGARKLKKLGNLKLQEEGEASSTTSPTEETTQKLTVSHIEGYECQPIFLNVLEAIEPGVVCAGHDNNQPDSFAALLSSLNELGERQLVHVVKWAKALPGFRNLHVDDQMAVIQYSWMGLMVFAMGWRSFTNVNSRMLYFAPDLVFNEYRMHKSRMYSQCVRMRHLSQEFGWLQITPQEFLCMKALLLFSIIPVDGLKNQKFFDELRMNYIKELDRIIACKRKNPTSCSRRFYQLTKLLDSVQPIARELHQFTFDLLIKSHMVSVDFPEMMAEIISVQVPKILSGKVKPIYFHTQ
human Serotonin Transporter (SERT), SLC6A4 (gene 6532), sequence (P31645 whole entry, looked up): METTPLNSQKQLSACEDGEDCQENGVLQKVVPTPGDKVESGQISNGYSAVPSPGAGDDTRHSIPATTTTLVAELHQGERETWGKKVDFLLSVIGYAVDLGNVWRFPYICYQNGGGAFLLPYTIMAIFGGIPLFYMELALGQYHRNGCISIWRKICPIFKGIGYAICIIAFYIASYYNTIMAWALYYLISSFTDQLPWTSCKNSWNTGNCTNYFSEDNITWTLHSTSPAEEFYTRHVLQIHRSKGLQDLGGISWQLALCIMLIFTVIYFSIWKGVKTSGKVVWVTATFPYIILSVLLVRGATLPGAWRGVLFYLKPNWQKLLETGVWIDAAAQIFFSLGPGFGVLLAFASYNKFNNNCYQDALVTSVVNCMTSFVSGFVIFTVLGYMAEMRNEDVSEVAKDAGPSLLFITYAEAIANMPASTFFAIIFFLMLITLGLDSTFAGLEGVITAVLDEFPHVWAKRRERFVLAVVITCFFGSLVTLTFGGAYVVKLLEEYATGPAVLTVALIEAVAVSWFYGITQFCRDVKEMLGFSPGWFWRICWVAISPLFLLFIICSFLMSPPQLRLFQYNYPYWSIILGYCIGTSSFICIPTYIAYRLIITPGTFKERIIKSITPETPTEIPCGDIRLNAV
Peroxisome proliferator-activated receptor gamma (Homo sapiens), sequence (P37231 whole entry, looked up): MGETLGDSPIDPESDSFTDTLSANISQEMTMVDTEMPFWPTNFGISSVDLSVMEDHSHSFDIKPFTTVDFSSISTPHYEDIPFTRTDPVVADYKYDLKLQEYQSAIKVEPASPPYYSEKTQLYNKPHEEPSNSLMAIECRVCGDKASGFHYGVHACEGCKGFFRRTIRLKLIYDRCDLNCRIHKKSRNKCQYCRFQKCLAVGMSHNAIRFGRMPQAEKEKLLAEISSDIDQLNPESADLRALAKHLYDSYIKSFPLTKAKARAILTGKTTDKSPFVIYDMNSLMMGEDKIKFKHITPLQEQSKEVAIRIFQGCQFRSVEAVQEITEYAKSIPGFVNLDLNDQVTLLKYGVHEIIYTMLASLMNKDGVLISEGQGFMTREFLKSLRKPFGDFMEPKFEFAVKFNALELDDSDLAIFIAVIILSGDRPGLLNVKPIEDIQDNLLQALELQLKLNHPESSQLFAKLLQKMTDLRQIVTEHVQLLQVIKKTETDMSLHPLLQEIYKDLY
human Dopamine Transporter (DAT), SLC6A3 (gene 6531), sequence (Q01959 whole entry, looked up): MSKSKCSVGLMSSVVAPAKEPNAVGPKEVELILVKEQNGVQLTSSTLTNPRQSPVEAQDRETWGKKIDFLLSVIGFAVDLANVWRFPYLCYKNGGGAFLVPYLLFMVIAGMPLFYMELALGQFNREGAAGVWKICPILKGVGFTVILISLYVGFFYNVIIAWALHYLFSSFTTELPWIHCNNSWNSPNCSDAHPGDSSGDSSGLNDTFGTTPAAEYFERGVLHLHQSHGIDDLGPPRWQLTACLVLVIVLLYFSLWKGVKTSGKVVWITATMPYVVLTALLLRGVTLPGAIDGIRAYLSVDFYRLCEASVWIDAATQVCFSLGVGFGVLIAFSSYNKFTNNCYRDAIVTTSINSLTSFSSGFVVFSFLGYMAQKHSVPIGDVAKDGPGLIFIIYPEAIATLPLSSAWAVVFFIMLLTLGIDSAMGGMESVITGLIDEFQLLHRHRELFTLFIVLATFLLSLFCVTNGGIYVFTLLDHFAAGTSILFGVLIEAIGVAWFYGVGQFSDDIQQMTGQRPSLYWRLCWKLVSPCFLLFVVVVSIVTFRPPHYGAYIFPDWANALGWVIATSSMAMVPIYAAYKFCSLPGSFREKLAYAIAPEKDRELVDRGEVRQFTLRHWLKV
mouse Estrogen Receptor alpha (Era), Esr1 (gene 13982), sequence (P19785 whole entry, looked up): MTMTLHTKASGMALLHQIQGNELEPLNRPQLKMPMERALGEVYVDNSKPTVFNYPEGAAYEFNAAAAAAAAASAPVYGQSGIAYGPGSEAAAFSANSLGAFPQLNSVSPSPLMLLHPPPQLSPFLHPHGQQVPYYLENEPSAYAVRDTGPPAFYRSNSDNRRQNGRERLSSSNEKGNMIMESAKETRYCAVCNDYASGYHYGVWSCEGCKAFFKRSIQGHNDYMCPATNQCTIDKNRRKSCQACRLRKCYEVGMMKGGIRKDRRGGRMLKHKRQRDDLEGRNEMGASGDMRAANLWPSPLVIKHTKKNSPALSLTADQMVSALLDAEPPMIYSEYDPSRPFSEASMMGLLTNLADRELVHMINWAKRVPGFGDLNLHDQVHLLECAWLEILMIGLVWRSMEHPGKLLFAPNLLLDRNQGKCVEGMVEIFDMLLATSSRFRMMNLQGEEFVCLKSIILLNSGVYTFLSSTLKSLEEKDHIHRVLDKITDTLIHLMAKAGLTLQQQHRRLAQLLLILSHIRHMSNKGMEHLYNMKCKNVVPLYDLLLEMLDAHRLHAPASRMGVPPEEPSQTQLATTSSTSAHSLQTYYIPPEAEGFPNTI
rat Serotonin Transporter (SERT), Slc6a4 (gene 25553), sequence (P31652 whole entry, looked up): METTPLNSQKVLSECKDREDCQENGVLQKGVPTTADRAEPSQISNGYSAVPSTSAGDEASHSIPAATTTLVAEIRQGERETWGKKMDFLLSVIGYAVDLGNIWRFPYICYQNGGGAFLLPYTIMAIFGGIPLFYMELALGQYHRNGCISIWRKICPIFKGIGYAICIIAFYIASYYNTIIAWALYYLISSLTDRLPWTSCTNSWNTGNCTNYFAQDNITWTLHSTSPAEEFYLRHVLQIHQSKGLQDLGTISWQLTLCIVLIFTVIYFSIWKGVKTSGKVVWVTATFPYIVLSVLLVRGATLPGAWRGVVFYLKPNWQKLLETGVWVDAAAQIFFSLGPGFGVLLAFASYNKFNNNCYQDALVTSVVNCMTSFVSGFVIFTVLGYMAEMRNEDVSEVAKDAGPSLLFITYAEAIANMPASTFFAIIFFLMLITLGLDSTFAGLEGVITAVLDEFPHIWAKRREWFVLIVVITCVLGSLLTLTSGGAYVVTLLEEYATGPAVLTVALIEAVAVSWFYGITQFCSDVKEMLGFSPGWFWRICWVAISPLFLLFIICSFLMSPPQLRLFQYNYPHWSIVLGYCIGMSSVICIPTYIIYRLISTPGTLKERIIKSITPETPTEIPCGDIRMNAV
Norway rat Vesicular Monoamine Transporter (VMAT2), neurotransmitter transporter, Slc18a2 (gene 25549), sequence (Q01827 whole entry, looked up): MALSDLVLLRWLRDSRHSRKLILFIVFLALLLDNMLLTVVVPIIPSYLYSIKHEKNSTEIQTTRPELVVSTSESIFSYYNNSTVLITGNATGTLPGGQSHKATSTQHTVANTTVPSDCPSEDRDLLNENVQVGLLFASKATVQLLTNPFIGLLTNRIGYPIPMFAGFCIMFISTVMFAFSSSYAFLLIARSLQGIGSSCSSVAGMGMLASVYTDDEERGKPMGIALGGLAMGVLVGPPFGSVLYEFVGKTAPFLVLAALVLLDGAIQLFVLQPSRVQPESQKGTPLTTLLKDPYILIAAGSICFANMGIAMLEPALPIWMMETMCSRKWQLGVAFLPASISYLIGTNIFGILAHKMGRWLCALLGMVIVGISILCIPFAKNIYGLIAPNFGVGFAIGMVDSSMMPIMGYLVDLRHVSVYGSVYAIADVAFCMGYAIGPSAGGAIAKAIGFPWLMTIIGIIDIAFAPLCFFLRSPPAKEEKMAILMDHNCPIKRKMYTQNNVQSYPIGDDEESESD
human Adenosine Transporter (Adot), SLC29A1 (gene 2030), sequence (Q99808 whole entry, looked up): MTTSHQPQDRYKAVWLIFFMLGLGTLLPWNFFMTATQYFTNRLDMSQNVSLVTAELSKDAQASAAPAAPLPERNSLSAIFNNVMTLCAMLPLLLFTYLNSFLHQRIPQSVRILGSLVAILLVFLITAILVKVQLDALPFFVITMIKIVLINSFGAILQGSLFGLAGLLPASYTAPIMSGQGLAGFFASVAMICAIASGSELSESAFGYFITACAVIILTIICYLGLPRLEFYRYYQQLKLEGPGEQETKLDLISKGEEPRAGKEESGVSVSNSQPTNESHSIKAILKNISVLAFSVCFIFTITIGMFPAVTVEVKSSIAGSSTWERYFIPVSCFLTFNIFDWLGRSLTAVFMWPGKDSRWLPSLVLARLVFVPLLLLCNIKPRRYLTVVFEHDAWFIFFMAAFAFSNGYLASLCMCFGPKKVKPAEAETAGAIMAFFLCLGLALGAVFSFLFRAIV

Take `CC(C)(C)c1ccc(O)cc1`: the outcome in [1] and in experiment [2] was inactive.

As for `CC1(C)CN=C(NN=C(/C=C/c2ccc(C(F)(F)F)cc2)/C=C/c2ccc(C(F)(F)F)cc2)NC1`, the molecule was classed as inactive in experiment [3] and in [5]. Moreover, the AC50 in experiment [4] was 0.109 µM (active).

As to `Nc1ccc2ccccc2c1`, the call in experiment [3] was inactive. Also, the AC50 was 14.9 µM (active) in [2] and 12.9 µM (active) in [6].

For `CCCCCCCc1ccc(O)cc1`, the call in [3], in experiment [7] and in experiment [5] was inactive. In addition, the half-maximal activity concentration (AC50) is 6.26 µM (active) in [6]; 4.96 µM (active) and 14.5 µM (active) in experiment [7].

As for `CCOC(=O)c1ccccc1N`, the outcome in experiment [3] was inactive.

Take `Cc1ccc(N)cc1N`: in [8], the outcome was inactive.

For `O=[N+]([O-])c1ccc(Cl)c(Cl)c1`, in [3], the AC50 was 9.12 µM (active). The outcome in experiment [6] was inactive.

Consider `CCCN(CCC)c1c([N+](=O)[O-])cc(C(C)C)cc1[N+](=O)[O-]`, for which the call in experiment [8] and in experiment [7] was inactive.

`CCC(C)(C)c1ccc(O)cc1`: the AC50 in experiment [1] is 17.3 µM (active); in experiment [6] it was 10 µM (active); in experiment [7] it was 25 µM (active). In [2], the molecule was called inactive.

In the case of `CC(C)Nc1ccc(Nc2ccccc2)cc1`, the AC50 was 25 µM (active) in experiment [1] and 1.69 µM (active) in experiment [6].

In the case of `CCCCN(CC)C(=O)SCCC`, the outcome in experiment [3], in experiment [7] and in experiment [5] was inactive.

In the case of `CSC(C)(C)C=NO`, the result in experiment [1], in [3] and in [6] was inactive.

Consider `O=S(=O)(c1ccc(O)cc1)c1ccc(O)cc1`, for which the molecule was classed as inactive in [3] and in experiment [7].

As to `CCOP(=S)(OCC)SCSCC`, the outcome in experiment [3] was inactive.

Consider `CC(C)(C)OOC(C)(C)C`, for which, in experiment [3], the outcome was inactive.

Take `CCOS(=O)(=O)OCC`: the call in experiment [3] was inactive.

As to `CCCCN(CCCC)SN(C)C(=O)Oc1cccc2c1OC(C)(C)C2`, the result in experiment [3] and in experiment [7] was inactive.

`ClC1=C(Cl)C2(Cl)C3C(Cl)C(Cl)CC3C1(Cl)C2(Cl)Cl` (centres undefined): the molecule was called inactive in experiment [3], in experiment [8], in experiment [7] and in experiment [5].

With `CCNc1nc(Cl)nc(NC(C)(C)C)n1`, in experiment [3], the AC50 was 0.0134 µM (active). Further, the outcome in experiment [7] and in experiment [5] was inactive.

`O=NN1CCCC1`: the molecule was called inactive in experiment [3].

As for `ClC(Cl)c1ccccc1`, the result in experiment [3] was inactive.

For the molecule `O=P(Oc1ccccc1)(Oc1ccccc1)Oc1ccccc1`, the molecule was classed as inactive in experiment [9]. The concentration at half-maximal activity (AC50) in experiment [1] is 18.8 µM (active); in [3], 0.00229 µM (active); in experiment [6] it was 11.3 µM (active).

On to `c1ccc2c(c1)Nc1ccccc1S2`, for which the result in experiment [3] was inactive.

Regarding `c1ccc(OP(Oc2ccccc2)Oc2ccccc2)cc1`, the outcome in experiment [3], in experiment [6] and in experiment [7] was inactive.

For the molecule `O=c1ssc(Cl)c1Cl`, the molecule was called inactive in experiment [3]. The AC50 in experiment [6] is 14.5 µM (active).

Regarding `Nc1ccc([N+](=O)[O-])cc1Cl`, the AC50 in [10] was 0.0449 µM (active).

In the case of `Oc1ccc(I)cc1`, the AC50 in experiment [10] is 2.5 µM (active).

As usually defined, the AC50 is the midpoint of the concentration-response curve, whichever way the signal moves.
